The panel holds about 79,000 compounds, 15% with a hit somewhere; the sample as a whole holds those more often. Unmarked numbers belong to inactive results. No stated cut-off is given here; in the data, active means growth inhibition above about 70%; inactive means the rest.

The assay in a line: NCI Yeast Anticancer Drug Screen. Data for the mlh1 strain (AID 171).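 Further: 0% = growth of vehicle-treated control cultures of the same strain.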 As to conditions: S. cerevisiae mlh1 strain growth inhibition; at 1.2 µM; active compounds read high. Summed up:
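Growth of the mutant yeast strain after compound exposure, expressed as inhibition relative to vehicle-only controls.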
Turning to `S=C(Nc1ccc(Cl)c(Cl)c1)SCc1ccc2c(c1)OCO2`, the growth inhibition was -6%. `COc1cc(C2C3=C(COC3=O)Oc3cc4c(cc32)OCO4)ccc1O` (configuration not stated): the growth inhibition is -1%.

In the case of `S=C(Nc1ccc(Cl)cc1)SC1CCCCC1`, the growth inhibition was 4%.

As for `Nc1nc(-c2cccnc2)cc(-c2cc(-c3cccnc3)nc(N)n2)n1`, the growth inhibition was -1%.

Regarding `c1ccc(-c2nc3cccnc3s2)cc1`, the growth inhibition is 2%.

Turning to `O=[N+]([O-])c1cc(CCl)ccc1CCl`, the growth inhibition was 4%. Consider `COc1ccc(/C=C2\SC(=S)N(/C=C/c3nc4ccccc4[nH]c3=O)C2=O)cc1OC`, for which the growth inhibition was 1%.

`CCCN(CCC)CC(O)c1cc(-c2ccc(Cl)cc2)nc2c(C)c(Cl)ccc12` (configuration not stated): the growth inhibition was -3%. Take `O=C(Nc1ccccc1)OCCc1ccc(Cl)c(Cl)c1`: the growth inhibition is -3%. As for `CC(O)C(O)C(O)C(/C=N\Nc1ccccc1)=N/Nc1ccccc1` (configuration not stated), the growth inhibition was 3%. Regarding `C#CCCCc1ccccc1`, the growth inhibition is -20%. For the compound `CC(=O)Cc1ccc[cH-]1.[Fe+2].c1cc[cH-]c1`, the growth inhibition was -1%. As to `Cc1cc(I)ccc1N`, the growth inhibition is 25%.

In the case of `FC(F)(F)c1cc(NC(=S)N2c3ccccc3-n3cccc3C2c2cccnc2)cc(C(F)(F)F)c1` (configuration not stated), the growth inhibition is -2%. On to `CC(C)(CN1CCCCC1)C(=O)CC(SCCS(=O)(=O)O)c1ccc(Br)cc1` (configuration not stated), for which the growth inhibition is 3%.

In the case of `C[Si](C)(C)CNC(=O)OCc1ccccc1`, the growth inhibition was 3%. For the compound `CC(C(=O)N1C(=O)N(C(=O)[C@H](C)C(O)c2ccccc2)[C@H](c2ccccc2)[C@H]1c1ccccc1)[C@@H](O)c1ccccc1` (some centres not stated), the growth inhibition was -3%.

Values taken from PubChem BioAssay (NCI).
